Reference: PubChem BioAssay AID651707 (NMMLSC, 2012)
Screen size: about 2,300 compounds; about 170 (7.4%) were called active.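 Rule for the calls: active = over 5% cells positive for green fluorescent reporter, or over 2% positive for both it and APC stain; inactive = the rest, inconclusive results apart.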 Only a selection was taken, and actives are over-represented in it overall.

Assay: fluorescent artefacts in myeloid progenitor cells – cell-based, flow cytometry, GFP/APC, Cherry Pick01, artefact control for AML myeloid differentiation project, confirmation (AID 651707);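 note: range taken on the double positive population between DMSO and positive control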
Settings: ER-HoxA9 myeloid progenitors, no estrogen, GFP autofluorescence flow cytometry; hits give high values

| SMILES | fluorescence response |
| --- | --- |
| CC/C(=N\NC(=O)c1ccccc1O)c1c(O)n(Cc2ccccc2)c(=O)[nH]c1=O | 5.1% (active) |
